The list is not random: actives were taken first. Their share in the collection is about 4.1%.
hcDAF-12 act – H. contortus DAF-12 nuclear receptor activators, primary screen, cell-based, luminescence, HEK293, lit1-tk-luc reporter; HEK293 hcDAF-12 lit1-tk-luc reporter; 0% DMSO, 100% Δ7-dafachronic acid; activation, % at 6.8 µM; 370,000 tested, 1.4% active;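 active means activation above the mean of all tested compounds plus 3 SD, cut at about 5.5% in these data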;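 further: 100% = response to 3 µM Δ7-dafachronic acid high control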
DAX1 inh-1 – DAX1 (NR0B1) inhibitors, primary screen, cell-based, HEK293, Gal4-DAX1, luciferase luminescence; Nuclear receptor subfamily 0 group B member 1 (Homo sapiens), P51843; HEK293 Gal4-DAX1 luciferase reporter; inhibition, % at 6.75 µM; 340,000 tested, 0.99% active;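 active means inhibition above the mean over all tested compounds plus 3 SD, cut at about 4.2% in these data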;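 further: 0% = DAX1-transfected cells with DMSO and 100% = empty-vector control cells with DMSO; inhibition shows as a rise in luminescence from relieved DAX1 repression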
Target sequence (P51843 207-470 limits assumed): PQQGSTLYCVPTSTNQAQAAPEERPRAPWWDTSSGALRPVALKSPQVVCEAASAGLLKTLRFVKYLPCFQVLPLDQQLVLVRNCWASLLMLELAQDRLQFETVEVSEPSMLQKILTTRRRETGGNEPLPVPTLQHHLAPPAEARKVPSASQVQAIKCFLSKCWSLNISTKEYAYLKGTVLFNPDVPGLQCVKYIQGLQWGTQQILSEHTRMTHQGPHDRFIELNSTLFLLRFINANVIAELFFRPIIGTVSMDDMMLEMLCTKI
ssDAF-12 act – S. stercoralis DAF-12 nuclear receptor activators, primary screen, cell-based, luminescence, HEK293, GRIP1 co-expression, lit1-tk-luc. HEK293 ssDAF-12/GRIP1 lit1-tk-luc reporter; % of 3 µM dafachronic acid response. activation, % at 6.8 µM. 370,000 tested, 1% active. AID 652126, 2013;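 active means activation above the mean over all tested compounds plus 3 SD, cut at about 0.9% in these data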;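 further: 0% = DMSO-only wells and 100% = 3 µM delta7-dafachronic acid wells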
DAX1 inh-2 – DAX1 (NR0B1) inhibitors on StAR promoter, primary screen, cell-based, luminescence, SF-1 (NR5A1), full-length DAX-1. HEK293T StAR-luciferase reporter, SF-1/DAX-1 repression relief. inhibition, % at 6.8 µM. 370,000 tested, 1.1% active. AID 652010, 2013;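 active means inhibition above the mean over all tested compounds plus 3 SD, cut at about 3.6% in these data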;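 further: 0% = DAX-1 cells with DMSO and 100% = cells lacking DAX-1 with DMSO; higher inhibition means more luminescence from relief of DAX-1 repression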
hgDAF12 agonist – H. glycines DAF-12 receptor agonists, primary screen, cell-based, luminescence, HEK293, GAL4 fusion, UAS-luciferase. AID 687014, 2013. HEK293 GAL4-hgDAF12 UAS-luciferase reporter, agonist luminescence; normalized to butyrate control. Nuclear hormone receptor DAF-12 (Heterodera glycines), GAL4 fusion. 370,000 tested, 1.8% active. activation, % at 6.8 µM;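 active means activation above a cutoff set at the mean of all screened compounds plus 3 SD, cut at about 10% in these data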;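 further: 0% = DMSO wells and 100% = sodium butyrate wells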
Numbers without * were called inactive; nt = no result given; ! = not active in a repeat.

SMILES | hcDAF-12 act | DAX1 inh-1 | ssDAF-12 act | DAX1 inh-2 | hgDAF12 agonist
C(=N/n1c2ccccc2c2ccccc21)/c1ccco1 | 1.3 | 0.9 | -1.0 | 0.2 | 0.8
Nc1nc(CSC(=S)N2CCOCC2)nc(Nc2ccccc2)n1 | 6.1* | 5.0* | -1.2 | 1.1 | 1.4
C[C@@H]1C[C@@H]2O[C@H]2CCCCC(=O)Cc2cc(O)cc(O)c2C(=O)O1 | -6.6 | nt | -2.6 | -3.9 | -12.8
O=C1N=C(N2CCCC2)S/C1=C\c1ccccc1 | -2.1 | 1.2 | -1.2 | 0.5 | 1.1
CC(=O)C1=C(O)C(=O)N(CCc2c[nH]c3ccccc23)C1c1ccc(O)cc1 (stereo not drawn) | 2.5 | 4.4* | 0.2 | 0.3 | 2.0
CCn1c(SCC(=O)N2CCN(c3ccccc3)CC2)nc2c([nH]c3ccccc32)c1=O | 3.0 | 0.6 | 1.2* | -0.5 | 3.5
COc1ccc(CCNC(=O)Cc2nn(C)c(=O)c3ccccc23)cc1OC | -1.9 | -1.1 | -1.1 | -0.5 | -1.6
CCCNC(=O)N1[C@@H](CO)[C@H](c2ccc(C3=CCCC3)cc2)[C@@H]1CN(CC)S(=O)(=O)c1ccccc1[N+](=O)[O-] | -3.4 | nt | -1.7 | -0.4 | -1.9
CC1(C)CNC(=S)N1Cc1ccccc1 | -1.9 | 4.3* | -1.1 | -0.2 | -3.2
O=C(CSc1nc(-c2ccccc2)cs1)Nc1nccs1 | -2.4 | -0.4 | -1.6 | 1.3 | -1.6
COc1ccccc1C(=O)NNC(=O)c1ccc2ccccc2c1O | 3.7 | 0.6 | 0.3 | 0.9 | 6.3
COC(=O)[C@]12C[C@H](CC(=O)N3CCN(C(=O)c4ccco4)CC3)C(=O)N(Cc3ccc4c(c3)OCO4)C1=C[C@H](C(C)(C)C)O[C@@H]2C | -0.4 | nt | -1.3 | -0.1 | -3.7
O=[N+]([O-])c1ccc(N/N=C/c2cccnc2)cc1 | -0.4 | 2.3 | -1.0 | -0.9 | 7.2
Cc1ccc(NC(=O)c2cc(-n3cnnc3)ccc2Cl)cc1 | -0.6 | -0.1 | -1.4 | 0.7 | -1.1
COCCNC(=S)N1CCC(C(=O)c2ccc(Cl)cc2)CC1 | -0.7 | -0.8 | -0.7 | -1.6 | 1.2
O=C(O)c1cccc(S(=O)(=O)Nc2ccc(OCc3ccccc3)cc2)c1 | 0.8 | -1.2 | -1.1 | 0.3 | 1.0
CCCCNC(=O)C1C(c2ccc(C(F)(F)F)cc2)=Nc2ccccc2N1C(C)=O (stereo not drawn) | 1.4 | nt | -0.2 | 1.3 | 0.8
COc1ccc(/C=C/C(=O)OCC(=O)Nc2ncc(Cl)cc2Cl)cc1 | 1.8 | 0.4 | 1.1* | -0.6 | 0.5
O=S1(=O)CCC(N(N=Cc2ccco2)c2ccccc2)C1 (stereo not drawn) | 0.1 | nt | -2.0 | 0.3 | -0.5
CC(=O)c1c(C)[nH]c(C(=O)Nc2ccc3c(c2)OCCO3)c1C | 3.1 | 0.6 | 0.7 | 2.8 | 10.8*
COc1ccc(/C=C2\COc3ccccc3C2=O)c(OC)c1 | 1.4 | 2.6 | -0.3 | 1.1 | 7.0
CCOC(=O)[C@]12CCCC=C1N(Cc1ccccc1)C(=O)[C@H](CC(=O)NCc1ccccc1)C2 | -0.1 | nt | -1.3 | -0.4 | 0.4
COc1cccc(CC(NC(C)=O)C(=O)NC2CCN(c3nnnn3-c3ccccc3)CC2)c1 (stereo not drawn) | -0.9 | 4.3* | -1.2 | -0.1 | 0.5
CCOC(=O)C1CC2=C(CCCC2=O)N(Cc2ccccc2)C1=O (stereo not drawn) | -0.1 | 0.3 | -1.1 | -0.6 | -1.5
COc1ccc(C2NC(=O)c3ccccc3N2)cc1COc1ccc(NC(C)=O)cc1 (stereo not drawn) | -2.7 | nt | -1.6 | nt | 0.4
SMILES | hcDAF-12 act | DAX1 inh-1 | ssDAF-12 act | DAX1 inh-2 | hgDAF12 agonist
COc1cc(/C=C2\SC(N)=NC2=O)cc(Cl)c1O | -0.5 | 4.4* | -0.5 | -0.2 | 2.6
CC(=O)CCc1oc2ccccc2c1-c1ccccc1 | -0.7 | -0.2 | -1.6 | -0.3 | 1.0
Cc1ccc(C)c(NC(=O)CNC(=O)N2CC(=O)Nc3ccccc32)c1 | -0.7 | 0.2 | -0.8 | 0.3 | 1.3
Clc1nc2ccccc2cc1-c1nnn(-c2ccccc2)n1 | 6.4* | 0.8 | 0.7 | 0.5 | 10.4
Fc1ccc(COc2ccc(C(=S)N3CCCC3)cc2)cc1 | 0.7 | 4.3* | -0.5 | 1.6 | 6.0
Cc1nnc2nc(N)[nH]n2c1=O | -1.0 | nt | -1.4 | 1.2 | 0.7
COc1ccc(-c2nc(N=Nc3ccc(O)cc3)n[nH]2)cc1 | -2.4 | -0.6 | -1.1 | -0.1 | 6.0
CC(=O)N/C(=C\c1ccccc1)C(=O)OCC(=O)c1ccccc1 | 0.2 | -0.6 | -1.5 | -0.7 | -0.5
COCCn1c(C)cc(C(=O)CSc2nc3ccccc3c(=O)[nH]2)c1C | 3.1 | 6.5* | -0.2 | 1.6 | 7.0
O=C(CN1CCOCC1)Nc1ccc([N+](=O)[O-])cc1Br | 0.7 | 1.5 | 1.3* | -1.0 | -0.3
C[N+](C)(C)CCOC(=O)CCC(=O)OCC[N+](C)(C)C | -1.0 | -0.2 | -0.7 | 0.6 | 11.1*!
CCOC(=O)C1=C(COC(=O)c2cccc(N(C)C)c2)NC(=O)NC1C (stereo not drawn) | 1.2 | -0.5 | 0.1 | 4.2* | 4.8
Cc1ccnc(NC(=O)CCC(=O)c2cccs2)c1 | 2.2 | -4.7 | -0.5 | 4.0* | 1.2
O=C(c1cc2c(s1)-c1ccccc1OC2)N1CCN(c2ccccn2)CC1 | 0.2 | 5.4* | -0.7 | 0.2 | 0.7
O=C(CNC(=O)c1cccs1)OCc1ccc(Br)cc1 | -0.5 | 1.5 | -1.2 | -0.4 | -0.2
CCc1cc(C(=O)Cc2nc3ccccc3s2)c(O)cc1OCC(=O)O | 4.2 | 0.4 | 0.9* | 0.7 | -0.2
O=C(O)CSCC(=O)N1N=C2/C(=C/c3ccccc3)CCCC2C1c1ccccc1 (stereo not drawn) | 1.6 | -0.9 | 0.3 | -0.3 | 0.9
C/C(CC(=O)NC(C)(C)C)=N\NC(=O)c1ccccc1N | 2.2 | 4.7* | 0.0 | 3.2 | 9.6
S=C(NNC(=S)Nc1ccc(Cl)cc1)NNc1ccccc1 | 0.8 | 1.8 | 0.0 | -0.5 | 9.1
CCNC(=S)NNC(=O)c1csc(CC)c1 | -1.1 | 7.0* | -0.8 | 0.2 | 6.3
Cc1ccc(OCc2nnc(SCC(=O)Nc3ccc(OCc4ccccc4)cc3)n2-c2ccc(Cl)cc2)cc1 | -0.7 | nt | 0.4 | 1.0 | -2.4
CC(C)Oc1cc(F)ccc1-c1cc(C(=O)NCCc2ccncc2)[nH]n1 | -2.8 | nt | -1.3 | -3.0 | -4.0
Nc1ncccc1OCc1ccc(Br)cc1 | -1.2 | 0.7 | -1.9 | 0.3 | 11.0*

Screening data as filed in PubChem BioAssay.
